The results in this text go back to ChEMBL document CHEMBL1961873, “Compounds: GSK PKIS; Assays: Nanosyn kinase panel” (2012).

Test [1] concerns the target T1, Serine/threonine-protein kinase D2 (Homo sapiens) (UniProt Q9BZL6).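 Also: mean value of PRKD2 inhibition, from the GSK PKIS screening panel.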
T1 sequence (whole entry): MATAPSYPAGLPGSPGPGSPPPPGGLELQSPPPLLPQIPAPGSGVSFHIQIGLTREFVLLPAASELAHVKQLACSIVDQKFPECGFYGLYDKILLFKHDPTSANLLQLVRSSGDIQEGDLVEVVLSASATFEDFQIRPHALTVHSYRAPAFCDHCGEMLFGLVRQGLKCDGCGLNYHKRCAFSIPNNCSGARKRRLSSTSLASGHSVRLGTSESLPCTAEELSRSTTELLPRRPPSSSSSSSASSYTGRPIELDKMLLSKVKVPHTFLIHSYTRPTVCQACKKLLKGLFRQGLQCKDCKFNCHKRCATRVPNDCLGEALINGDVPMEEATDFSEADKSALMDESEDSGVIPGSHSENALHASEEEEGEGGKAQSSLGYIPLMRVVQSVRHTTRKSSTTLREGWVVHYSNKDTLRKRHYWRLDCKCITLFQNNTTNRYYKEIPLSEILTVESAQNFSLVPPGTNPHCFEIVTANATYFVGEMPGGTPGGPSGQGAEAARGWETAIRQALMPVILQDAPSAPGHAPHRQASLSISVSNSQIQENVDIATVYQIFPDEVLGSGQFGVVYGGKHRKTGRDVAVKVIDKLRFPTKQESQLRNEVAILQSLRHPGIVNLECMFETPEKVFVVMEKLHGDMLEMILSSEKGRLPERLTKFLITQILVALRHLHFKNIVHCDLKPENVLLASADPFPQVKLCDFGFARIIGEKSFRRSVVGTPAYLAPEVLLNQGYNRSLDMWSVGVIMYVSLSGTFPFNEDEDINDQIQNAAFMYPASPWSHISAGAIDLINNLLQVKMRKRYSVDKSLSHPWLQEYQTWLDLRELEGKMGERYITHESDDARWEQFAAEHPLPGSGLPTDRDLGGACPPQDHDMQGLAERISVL
The conditions noted are these: at 1 µM.

The target of test [2] is T2, Serine/threonine-protein kinase D3 (Homo sapiens) (UniProt O94806).
T2 sequence (whole entry): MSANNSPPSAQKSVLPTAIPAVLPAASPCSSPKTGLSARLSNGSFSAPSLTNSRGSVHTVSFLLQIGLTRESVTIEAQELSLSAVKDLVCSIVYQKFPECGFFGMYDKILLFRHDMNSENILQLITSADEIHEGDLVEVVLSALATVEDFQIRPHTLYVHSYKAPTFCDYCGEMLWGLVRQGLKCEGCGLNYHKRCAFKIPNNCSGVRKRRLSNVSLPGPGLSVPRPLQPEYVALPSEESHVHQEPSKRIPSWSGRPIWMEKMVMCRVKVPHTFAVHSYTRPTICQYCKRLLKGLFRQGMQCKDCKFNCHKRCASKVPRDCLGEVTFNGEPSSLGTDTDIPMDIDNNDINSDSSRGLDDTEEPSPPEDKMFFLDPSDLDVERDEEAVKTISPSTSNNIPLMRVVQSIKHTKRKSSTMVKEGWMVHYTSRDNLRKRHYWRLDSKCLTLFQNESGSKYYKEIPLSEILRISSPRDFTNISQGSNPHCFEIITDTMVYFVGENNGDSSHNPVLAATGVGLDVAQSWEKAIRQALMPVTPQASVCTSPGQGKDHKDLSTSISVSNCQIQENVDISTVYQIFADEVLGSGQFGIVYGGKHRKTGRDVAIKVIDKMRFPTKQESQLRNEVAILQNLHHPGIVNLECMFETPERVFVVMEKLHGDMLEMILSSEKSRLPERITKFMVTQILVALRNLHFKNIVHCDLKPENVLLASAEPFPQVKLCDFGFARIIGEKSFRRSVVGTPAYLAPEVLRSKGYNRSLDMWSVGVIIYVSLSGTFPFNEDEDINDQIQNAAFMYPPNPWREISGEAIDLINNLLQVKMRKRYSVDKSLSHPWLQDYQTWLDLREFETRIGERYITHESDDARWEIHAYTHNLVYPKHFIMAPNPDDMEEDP
The conditions noted are these: at 0.1 µM.

The target of test [3] is T2, Serine/threonine-protein kinase D3 (Homo sapiens). The conditions noted are these: at 1 µM.
In test [4] the target is T3, cGMP-dependent protein kinase 1 (Homo sapiens) (UniProt Q13976).
T3 sequence (whole entry): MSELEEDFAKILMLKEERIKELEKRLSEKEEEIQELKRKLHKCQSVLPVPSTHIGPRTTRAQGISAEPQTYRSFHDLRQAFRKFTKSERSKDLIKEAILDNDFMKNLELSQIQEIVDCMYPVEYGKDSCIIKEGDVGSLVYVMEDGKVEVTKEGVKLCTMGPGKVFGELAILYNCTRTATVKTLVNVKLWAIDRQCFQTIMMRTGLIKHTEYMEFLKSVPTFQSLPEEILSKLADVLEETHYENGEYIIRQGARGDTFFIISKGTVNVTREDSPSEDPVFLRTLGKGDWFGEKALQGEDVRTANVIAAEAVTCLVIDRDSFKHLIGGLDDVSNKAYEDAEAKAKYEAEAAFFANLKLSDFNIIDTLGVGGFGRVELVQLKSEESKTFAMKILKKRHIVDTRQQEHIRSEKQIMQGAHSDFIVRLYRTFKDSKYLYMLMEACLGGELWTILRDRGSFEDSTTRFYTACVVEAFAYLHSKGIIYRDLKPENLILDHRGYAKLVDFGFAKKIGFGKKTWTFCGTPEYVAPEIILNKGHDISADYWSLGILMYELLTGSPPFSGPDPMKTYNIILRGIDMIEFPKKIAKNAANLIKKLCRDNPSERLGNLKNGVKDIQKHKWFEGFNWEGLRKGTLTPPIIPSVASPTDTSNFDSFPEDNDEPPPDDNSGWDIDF
The conditions noted are these: at 0.1 µM.

The target of test [5] is T3, cGMP-dependent protein kinase 1 (Homo sapiens). The conditions noted are these: at 1 µM.
Test [6] addresses T4, cGMP-dependent protein kinase 2 (Homo sapiens) (UniProt Q13237).
T4 sequence (whole entry): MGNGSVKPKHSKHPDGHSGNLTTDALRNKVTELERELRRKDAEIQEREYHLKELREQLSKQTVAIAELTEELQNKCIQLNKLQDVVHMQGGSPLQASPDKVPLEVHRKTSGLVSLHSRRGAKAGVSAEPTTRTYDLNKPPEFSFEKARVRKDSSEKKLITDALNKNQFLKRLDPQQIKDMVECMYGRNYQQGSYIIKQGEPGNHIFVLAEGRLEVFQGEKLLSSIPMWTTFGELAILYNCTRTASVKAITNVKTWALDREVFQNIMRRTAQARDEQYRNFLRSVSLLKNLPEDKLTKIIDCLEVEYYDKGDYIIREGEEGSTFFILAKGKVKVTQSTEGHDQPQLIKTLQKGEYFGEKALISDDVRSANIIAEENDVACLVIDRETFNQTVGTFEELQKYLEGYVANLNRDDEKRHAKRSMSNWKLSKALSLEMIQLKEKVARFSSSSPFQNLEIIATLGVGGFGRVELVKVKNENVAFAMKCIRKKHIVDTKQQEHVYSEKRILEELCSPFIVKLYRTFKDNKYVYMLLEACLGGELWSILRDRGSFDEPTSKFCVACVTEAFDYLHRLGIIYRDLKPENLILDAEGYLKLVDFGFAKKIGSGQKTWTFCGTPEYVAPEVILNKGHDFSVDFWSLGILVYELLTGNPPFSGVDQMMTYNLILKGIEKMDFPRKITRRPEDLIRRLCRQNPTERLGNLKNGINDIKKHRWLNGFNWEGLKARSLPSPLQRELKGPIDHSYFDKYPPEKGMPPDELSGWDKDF
The note with it: at 0.1 µM.

The target of test [7] is T4, cGMP-dependent protein kinase 2 (Homo sapiens). The note with it: at 1 µM.
Test [8] deals with T5, cAMP-dependent protein kinase catalytic subunit PRKX (Homo sapiens) (UniProt P51817).
T5 sequence (whole entry): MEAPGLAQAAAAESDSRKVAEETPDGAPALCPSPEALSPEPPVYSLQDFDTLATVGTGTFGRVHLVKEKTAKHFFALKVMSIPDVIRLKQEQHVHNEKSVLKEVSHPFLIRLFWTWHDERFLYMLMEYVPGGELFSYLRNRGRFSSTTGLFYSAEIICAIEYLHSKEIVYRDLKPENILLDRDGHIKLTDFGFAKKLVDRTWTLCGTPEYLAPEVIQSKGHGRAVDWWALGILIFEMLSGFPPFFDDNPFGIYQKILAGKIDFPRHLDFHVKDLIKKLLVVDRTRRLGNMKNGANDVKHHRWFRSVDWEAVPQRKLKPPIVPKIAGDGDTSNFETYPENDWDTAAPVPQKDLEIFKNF
The conditions noted are these: at 0.1 µM.

In test [9] the target is T5, cAMP-dependent protein kinase catalytic subunit PRKX (Homo sapiens). The note with it: at 1 µM.
The target of test [10] is Rho-associated protein kinase 1 (Homo sapiens) (UniProt Q13464). The note with it: at 0.1 µM.
Test [11] shares this target. The conditions noted are these: at 1 µM.
Test [12] deals with Rho-associated protein kinase 2 (Homo sapiens) (UniProt O75116). The note with it: at 0.1 µM.
Test [13] shares this target. The conditions noted are these: at 1 µM.
In test [14] the target is Ribosomal protein S6 kinase alpha-1 (Homo sapiens) (UniProt Q15418). The note with it: at 0.1 µM.
For test [15] the target is unchanged. The note with it: at 1 µM.
The target in test [16] is Ribosomal protein S6 kinase alpha-3 (Homo sapiens) (UniProt P51812). The conditions noted are these: at 0.1 µM.
For test [17] the target is unchanged. The conditions noted are these: at 1 µM.
In test [18] the target is Ribosomal protein S6 kinase alpha-2 (Homo sapiens) (UniProt Q15349). The note with it: at 0.1 µM.
For test [19] the target is unchanged. The note with it: at 1 µM.
In test [20] the target is Ribosomal protein S6 kinase alpha-6 (Homo sapiens) (UniProt Q9UK32). The note with it: at 0.1 µM.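 Also: reported value is the mean inhibition of RSK4, from the GSK PKIS kinase inhibitor screen.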
Sequence of Ribosomal protein S6 kinase alpha-6 (Homo sapiens) (Q9UK32 whole entry): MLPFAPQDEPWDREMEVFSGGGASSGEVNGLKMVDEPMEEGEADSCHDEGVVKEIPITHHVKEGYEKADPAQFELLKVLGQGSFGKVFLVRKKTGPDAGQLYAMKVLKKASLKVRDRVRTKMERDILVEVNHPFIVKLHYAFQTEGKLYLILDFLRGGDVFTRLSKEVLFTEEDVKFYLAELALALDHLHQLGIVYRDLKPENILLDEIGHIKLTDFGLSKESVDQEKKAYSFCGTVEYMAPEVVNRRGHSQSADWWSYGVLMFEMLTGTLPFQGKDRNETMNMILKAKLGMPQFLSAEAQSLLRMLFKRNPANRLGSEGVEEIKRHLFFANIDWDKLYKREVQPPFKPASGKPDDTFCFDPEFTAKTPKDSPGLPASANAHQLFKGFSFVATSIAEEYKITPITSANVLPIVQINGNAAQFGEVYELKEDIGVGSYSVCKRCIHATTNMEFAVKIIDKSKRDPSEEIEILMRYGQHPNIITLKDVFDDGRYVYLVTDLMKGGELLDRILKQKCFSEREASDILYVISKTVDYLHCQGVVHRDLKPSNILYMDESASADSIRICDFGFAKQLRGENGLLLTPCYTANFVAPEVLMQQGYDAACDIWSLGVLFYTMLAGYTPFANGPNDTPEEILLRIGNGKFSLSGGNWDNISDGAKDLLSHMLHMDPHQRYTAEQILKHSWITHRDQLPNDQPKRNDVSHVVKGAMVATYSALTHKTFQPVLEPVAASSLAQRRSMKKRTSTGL

Sequence of Rho-associated protein kinase 1 (Homo sapiens) (Q13464 2-1354 limits assumed): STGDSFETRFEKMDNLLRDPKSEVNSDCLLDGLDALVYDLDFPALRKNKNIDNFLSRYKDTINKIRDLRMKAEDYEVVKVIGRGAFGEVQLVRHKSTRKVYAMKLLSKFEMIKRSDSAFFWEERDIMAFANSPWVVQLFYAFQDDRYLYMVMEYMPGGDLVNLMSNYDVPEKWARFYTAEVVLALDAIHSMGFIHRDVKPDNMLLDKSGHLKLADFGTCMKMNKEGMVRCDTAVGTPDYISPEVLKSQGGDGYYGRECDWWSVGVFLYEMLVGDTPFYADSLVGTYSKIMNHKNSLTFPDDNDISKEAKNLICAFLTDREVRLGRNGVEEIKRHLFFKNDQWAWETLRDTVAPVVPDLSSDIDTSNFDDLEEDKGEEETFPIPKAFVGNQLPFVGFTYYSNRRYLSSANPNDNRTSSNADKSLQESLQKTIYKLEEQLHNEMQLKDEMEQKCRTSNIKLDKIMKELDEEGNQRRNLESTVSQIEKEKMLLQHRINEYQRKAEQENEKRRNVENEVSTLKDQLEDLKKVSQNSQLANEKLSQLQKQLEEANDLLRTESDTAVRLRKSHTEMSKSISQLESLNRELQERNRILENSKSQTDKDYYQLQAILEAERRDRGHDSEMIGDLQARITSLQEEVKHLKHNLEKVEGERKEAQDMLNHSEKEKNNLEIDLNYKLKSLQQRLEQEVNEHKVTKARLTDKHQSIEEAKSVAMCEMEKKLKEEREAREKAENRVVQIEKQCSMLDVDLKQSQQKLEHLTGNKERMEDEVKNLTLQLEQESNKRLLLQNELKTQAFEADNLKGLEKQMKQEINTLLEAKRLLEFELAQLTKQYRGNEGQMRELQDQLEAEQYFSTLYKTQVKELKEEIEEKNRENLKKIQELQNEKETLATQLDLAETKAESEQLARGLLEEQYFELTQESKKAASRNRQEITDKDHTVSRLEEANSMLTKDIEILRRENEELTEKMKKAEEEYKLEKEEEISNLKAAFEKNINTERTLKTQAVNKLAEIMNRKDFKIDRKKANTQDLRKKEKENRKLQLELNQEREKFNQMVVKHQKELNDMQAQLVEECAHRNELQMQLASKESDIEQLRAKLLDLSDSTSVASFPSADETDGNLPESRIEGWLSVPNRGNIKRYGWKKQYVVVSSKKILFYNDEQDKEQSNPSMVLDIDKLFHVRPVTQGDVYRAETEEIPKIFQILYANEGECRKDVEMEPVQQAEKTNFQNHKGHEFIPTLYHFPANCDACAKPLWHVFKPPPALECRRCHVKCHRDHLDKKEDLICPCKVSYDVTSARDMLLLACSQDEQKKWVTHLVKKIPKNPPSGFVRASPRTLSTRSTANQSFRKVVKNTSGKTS
Sequence of Ribosomal protein S6 kinase alpha-2 (Homo sapiens) (Q15349 whole entry): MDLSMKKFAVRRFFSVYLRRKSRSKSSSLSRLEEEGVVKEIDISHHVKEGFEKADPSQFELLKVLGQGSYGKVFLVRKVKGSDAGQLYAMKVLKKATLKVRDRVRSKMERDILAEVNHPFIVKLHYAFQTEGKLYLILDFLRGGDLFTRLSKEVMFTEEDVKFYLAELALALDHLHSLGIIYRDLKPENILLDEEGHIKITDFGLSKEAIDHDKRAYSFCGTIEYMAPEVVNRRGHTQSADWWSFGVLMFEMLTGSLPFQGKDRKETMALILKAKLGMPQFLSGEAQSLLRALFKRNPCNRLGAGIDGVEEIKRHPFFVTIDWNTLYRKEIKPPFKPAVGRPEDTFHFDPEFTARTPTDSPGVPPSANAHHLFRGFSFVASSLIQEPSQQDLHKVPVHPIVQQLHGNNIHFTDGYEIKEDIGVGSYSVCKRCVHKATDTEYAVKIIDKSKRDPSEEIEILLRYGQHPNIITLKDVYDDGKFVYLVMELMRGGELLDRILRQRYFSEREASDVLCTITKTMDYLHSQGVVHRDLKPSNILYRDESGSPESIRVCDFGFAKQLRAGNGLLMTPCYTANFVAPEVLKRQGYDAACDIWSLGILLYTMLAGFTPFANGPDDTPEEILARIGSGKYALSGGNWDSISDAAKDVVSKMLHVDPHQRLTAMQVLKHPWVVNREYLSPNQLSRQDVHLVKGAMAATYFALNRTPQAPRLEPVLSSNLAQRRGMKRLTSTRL
Sequence of Rho-associated protein kinase 2 (Homo sapiens) (O75116 whole entry, looked up): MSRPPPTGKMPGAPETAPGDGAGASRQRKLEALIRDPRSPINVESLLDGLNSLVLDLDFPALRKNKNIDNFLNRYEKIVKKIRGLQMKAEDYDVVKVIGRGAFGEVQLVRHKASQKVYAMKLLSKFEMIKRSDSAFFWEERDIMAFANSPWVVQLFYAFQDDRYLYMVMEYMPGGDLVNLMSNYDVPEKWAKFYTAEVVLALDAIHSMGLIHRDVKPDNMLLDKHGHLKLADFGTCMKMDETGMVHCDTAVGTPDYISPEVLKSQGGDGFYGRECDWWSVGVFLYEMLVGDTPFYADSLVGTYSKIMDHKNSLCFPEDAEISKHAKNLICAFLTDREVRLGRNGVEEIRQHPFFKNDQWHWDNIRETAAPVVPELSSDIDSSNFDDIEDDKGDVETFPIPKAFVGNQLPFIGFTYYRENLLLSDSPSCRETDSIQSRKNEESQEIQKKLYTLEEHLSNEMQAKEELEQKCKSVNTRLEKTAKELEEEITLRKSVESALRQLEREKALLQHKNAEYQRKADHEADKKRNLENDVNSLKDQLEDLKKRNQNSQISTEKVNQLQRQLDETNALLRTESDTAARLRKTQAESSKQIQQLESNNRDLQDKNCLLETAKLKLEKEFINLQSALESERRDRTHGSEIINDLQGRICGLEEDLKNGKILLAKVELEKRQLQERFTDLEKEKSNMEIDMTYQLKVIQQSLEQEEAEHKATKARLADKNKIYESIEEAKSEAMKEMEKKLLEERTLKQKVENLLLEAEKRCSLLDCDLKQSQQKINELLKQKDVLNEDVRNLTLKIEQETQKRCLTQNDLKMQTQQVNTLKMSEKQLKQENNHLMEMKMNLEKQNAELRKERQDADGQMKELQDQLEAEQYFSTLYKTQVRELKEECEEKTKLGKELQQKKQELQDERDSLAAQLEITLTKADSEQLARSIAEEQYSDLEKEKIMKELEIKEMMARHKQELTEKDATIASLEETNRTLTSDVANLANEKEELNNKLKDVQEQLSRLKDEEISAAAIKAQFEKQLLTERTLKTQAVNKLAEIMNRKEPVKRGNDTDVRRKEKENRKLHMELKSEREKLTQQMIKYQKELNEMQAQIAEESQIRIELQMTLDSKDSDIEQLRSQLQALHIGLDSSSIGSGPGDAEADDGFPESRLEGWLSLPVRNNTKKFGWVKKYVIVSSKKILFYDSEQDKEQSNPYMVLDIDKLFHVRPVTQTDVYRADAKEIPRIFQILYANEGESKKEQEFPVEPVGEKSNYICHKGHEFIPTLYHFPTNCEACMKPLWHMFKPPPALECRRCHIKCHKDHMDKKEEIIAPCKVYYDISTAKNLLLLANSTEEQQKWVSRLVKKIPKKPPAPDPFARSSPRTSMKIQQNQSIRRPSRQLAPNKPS
Sequence of Ribosomal protein S6 kinase alpha-3 (Homo sapiens) (P51812 whole entry): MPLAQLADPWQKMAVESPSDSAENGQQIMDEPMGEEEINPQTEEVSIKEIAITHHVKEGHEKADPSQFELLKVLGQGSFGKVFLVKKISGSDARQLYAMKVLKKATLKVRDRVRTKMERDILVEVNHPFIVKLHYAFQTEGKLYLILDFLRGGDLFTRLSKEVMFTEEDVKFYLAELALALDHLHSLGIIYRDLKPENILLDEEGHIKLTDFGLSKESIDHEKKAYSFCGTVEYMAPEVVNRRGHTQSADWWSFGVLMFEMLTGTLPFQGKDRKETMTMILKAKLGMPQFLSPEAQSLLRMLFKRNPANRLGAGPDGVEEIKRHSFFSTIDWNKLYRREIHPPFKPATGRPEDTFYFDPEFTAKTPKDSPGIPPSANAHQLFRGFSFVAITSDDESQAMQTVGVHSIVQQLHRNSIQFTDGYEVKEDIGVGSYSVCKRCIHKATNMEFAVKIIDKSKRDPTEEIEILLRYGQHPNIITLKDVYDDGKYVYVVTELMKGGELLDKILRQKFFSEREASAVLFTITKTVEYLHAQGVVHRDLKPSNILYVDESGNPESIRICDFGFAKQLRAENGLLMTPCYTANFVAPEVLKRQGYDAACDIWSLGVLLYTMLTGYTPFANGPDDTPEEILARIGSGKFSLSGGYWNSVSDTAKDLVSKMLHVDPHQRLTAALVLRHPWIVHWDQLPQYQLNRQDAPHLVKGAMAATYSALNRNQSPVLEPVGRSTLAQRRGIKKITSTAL

As a reminder, the inhibition is the drop in the measured response relative to a control, in per cent. With `Nc1ncnc2occ(-c3ccc(NC(=O)Nc4cccc(C(F)(F)F)c4)cc3)c12`, the inhibition in test [1] came out at 4.09%; in [2] it was 5.37%; in test [3] it was 5.91%; in test [4] it was 3.04%; in [5] it was 1.94%; in test [6], 2.46%. The inhibition in test [7] turned out to be 3.85%; in [8] it was 1.94%; in test [9], 3.42%; in [10] it was 4.04%; in test [11] it was 19%; in test [12], 11.1%. For the same molecule, the inhibition in test [13] was found to be 46.9%; in test [14], 4.59%; in test [15] it was 33.8%; in test [16], 2.15%; in [17], 26.1%; in test [18] it was 7.44%. For the same molecule, the figures for the inhibition in [19] and in test [20] were 52.9% and -0.29%, respectively.
Consider `c1cnn2ncc(-c3ccnc(Nc4ccc5c(c4)OCCO5)n3)c2c1`, for which the inhibition was determined as 38.2% in test [1]; 7.82% in test [2]; 50.5% in test [3]; 4.87% in [4]; 18.9% in test [5]; 1.98% in test [6]. The inhibition was found to be 8.51% in [7]; 1.25% in [8]; 2.29% in [9]; 1.28% in test [10]; 9.73% in test [11]; 4.95% in test [12]. Moreover, the inhibition worked out at 19.1% in test [13]; 2.62% in test [14]; 7.26% in test [15]; 0.94% in test [16]; 4.28% in [17]; 2.89% in [18]. In addition, the inhibition worked out at 4.85% in test [19] and 3.28% in test [20].
Regarding `COc1cc2ncn(-c3cc(OCc4ccccc4C(F)(F)F)c(C(N)=O)s3)c2cc1OC`, the inhibition is -1.87% in [1]; 0.67% in [2]; -0.49% in [3]; 2.93% in test [4]; 0.86% in test [5]; 1.68% in [6]. Further, the inhibition in test [7] was 1.12%; in test [8] it was 1.89%; in [9], 2.8%; in [10] it was 1.68%; in test [11], 4.31%; in test [12], 3.56%. For the same molecule, the inhibition in test [13] was 8.03%; in test [14], 0.65%; in test [15], 9.54%; in [16] it was -0.02%; in [17], 11.1%; in test [18] it was 2.5%. Moreover, the inhibition came out at 8.42% in test [19] and 3.37% in test [20].
